Assay results reported in ChEMBL document CHEMBL1961873, “Compounds: GSK PKIS; Assays: Nanosyn kinase panel” (2012).
“And” between values parts separate entries of the source, which are not always exact repeats. Equal entries are not always repeated.

How the values were obtained:
[1] = molecular target: Rho-associated protein kinase 1 (Homo sapiens) (UniProt Q13464); conditions: at 1 µM;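 also: reported values are mean percent inhibition of ROCK1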
[2] = molecular target: Rho-associated protein kinase 2 (Homo sapiens) (UniProt O75116); conditions: at 0.1 µM
[3] = molecular target: Rho-associated protein kinase 2 (Homo sapiens) (UniProt O75116); conditions: at 1 µM
[4] = molecular target: Ribosomal protein S6 kinase alpha-1 (Homo sapiens) (UniProt Q15418); conditions: at 0.1 µM
[5] = molecular target: Ribosomal protein S6 kinase alpha-1 (Homo sapiens) (UniProt Q15418); conditions: at 1 µM
[6] = molecular target: Ribosomal protein S6 kinase alpha-3 (Homo sapiens) (UniProt P51812); conditions: at 0.1 µM
[7] = molecular target: Ribosomal protein S6 kinase alpha-3 (Homo sapiens) (UniProt P51812); conditions: at 1 µM
[8] = molecular target: Ribosomal protein S6 kinase alpha-2 (Homo sapiens) (UniProt Q15349); conditions: at 0.1 µM
[9] = molecular target: Ribosomal protein S6 kinase alpha-2 (Homo sapiens) (UniProt Q15349); conditions: at 1 µM
[10] = molecular target: Ribosomal protein S6 kinase alpha-6 (Homo sapiens) (UniProt Q9UK32); conditions: at 0.1 µM
[11] = molecular target: Ribosomal protein S6 kinase alpha-6 (Homo sapiens) (UniProt Q9UK32); conditions: at 1 µM
[12] = molecular target: T1, Serine/threonine-protein kinase Sgk1 (Homo sapiens) (UniProt O00141); conditions: at 0.1 µM
T1 sequence (whole entry): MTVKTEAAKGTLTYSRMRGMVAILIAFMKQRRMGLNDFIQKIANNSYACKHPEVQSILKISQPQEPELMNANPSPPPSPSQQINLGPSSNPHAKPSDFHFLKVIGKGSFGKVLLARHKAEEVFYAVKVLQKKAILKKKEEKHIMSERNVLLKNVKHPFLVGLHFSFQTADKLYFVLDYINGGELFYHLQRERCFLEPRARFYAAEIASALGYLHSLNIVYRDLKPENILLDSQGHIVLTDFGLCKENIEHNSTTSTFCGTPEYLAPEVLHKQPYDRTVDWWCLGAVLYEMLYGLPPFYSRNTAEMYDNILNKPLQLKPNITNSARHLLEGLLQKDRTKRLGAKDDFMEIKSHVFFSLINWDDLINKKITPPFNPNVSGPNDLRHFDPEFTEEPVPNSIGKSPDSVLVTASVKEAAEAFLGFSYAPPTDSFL

[13] = molecular target: T1, Serine/threonine-protein kinase Sgk1 (Homo sapiens); conditions: at 1 µM
[14] = molecular target: T2, Serine/threonine-protein kinase Sgk2 (Homo sapiens) (UniProt Q9HBY8); conditions: at 0.1 µM
T2 sequence (whole entry): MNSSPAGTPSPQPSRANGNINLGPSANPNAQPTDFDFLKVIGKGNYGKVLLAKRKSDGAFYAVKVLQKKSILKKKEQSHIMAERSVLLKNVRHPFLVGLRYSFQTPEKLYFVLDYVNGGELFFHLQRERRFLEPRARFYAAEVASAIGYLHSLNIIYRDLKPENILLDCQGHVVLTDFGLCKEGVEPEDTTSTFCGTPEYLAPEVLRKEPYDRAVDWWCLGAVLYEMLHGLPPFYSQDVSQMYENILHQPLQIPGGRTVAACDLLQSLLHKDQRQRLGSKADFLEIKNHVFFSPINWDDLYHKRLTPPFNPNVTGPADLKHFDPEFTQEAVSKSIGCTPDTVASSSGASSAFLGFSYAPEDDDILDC

[15] = molecular target: T2, Serine/threonine-protein kinase Sgk2 (Homo sapiens); conditions: at 1 µM
[16] = molecular target: T3, Serine/threonine-protein kinase Sgk3 (Homo sapiens) (UniProt Q96BR1); conditions: at 0.1 µM
T3 sequence (whole entry): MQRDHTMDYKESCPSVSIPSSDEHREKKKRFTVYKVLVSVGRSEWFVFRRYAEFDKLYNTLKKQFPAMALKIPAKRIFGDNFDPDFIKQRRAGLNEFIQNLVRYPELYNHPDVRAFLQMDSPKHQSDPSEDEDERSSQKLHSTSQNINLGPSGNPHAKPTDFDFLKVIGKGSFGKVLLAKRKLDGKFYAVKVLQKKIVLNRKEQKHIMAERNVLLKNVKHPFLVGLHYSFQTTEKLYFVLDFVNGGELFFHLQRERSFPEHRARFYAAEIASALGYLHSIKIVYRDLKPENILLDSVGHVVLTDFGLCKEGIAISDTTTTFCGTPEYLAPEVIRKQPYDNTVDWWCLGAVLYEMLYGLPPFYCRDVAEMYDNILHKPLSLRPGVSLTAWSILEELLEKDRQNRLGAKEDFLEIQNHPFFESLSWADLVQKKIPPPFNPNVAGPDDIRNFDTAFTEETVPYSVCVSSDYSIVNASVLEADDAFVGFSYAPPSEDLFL

[17] = molecular target: T3, Serine/threonine-protein kinase Sgk3 (Homo sapiens); conditions: at 1 µM
[18] = molecular target: 5'-AMP-activated protein kinase catalytic subunit alpha-1 (Homo sapiens) (UniProt Q13131); conditions: at 0.1 µM
[19] = molecular target: 5'-AMP-activated protein kinase catalytic subunit alpha-1 (Homo sapiens) (UniProt Q13131); conditions: at 1 µM
[20] = molecular target: 5'-AMP-activated protein kinase catalytic subunit alpha-2 (Homo sapiens) (UniProt P54646); conditions: at 0.1 µM;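 also: mean inhibition measured on the AMPK complex of alpha2, beta1 and gamma1 subunits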

Chain of Ribosomal protein S6 kinase alpha-2 (Homo sapiens) (Q15349 whole entry): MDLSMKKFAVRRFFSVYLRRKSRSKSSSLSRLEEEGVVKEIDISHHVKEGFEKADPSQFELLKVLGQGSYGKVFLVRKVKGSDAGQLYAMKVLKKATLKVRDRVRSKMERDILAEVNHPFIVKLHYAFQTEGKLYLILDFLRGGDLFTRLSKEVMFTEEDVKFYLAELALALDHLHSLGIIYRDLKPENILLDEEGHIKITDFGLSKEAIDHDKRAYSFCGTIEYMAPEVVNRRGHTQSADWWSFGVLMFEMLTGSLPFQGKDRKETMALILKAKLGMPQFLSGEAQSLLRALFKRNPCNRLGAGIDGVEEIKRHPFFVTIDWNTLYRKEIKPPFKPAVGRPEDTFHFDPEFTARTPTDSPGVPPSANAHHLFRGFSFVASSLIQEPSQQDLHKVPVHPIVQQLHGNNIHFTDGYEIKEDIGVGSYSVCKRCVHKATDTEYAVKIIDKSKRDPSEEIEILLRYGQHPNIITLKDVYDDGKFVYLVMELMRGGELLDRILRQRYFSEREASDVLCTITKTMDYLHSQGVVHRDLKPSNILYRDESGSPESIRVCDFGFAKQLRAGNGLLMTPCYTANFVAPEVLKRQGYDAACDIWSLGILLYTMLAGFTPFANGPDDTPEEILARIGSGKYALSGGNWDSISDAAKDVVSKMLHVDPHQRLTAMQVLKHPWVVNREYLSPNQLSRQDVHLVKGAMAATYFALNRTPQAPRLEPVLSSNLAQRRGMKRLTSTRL
Chain of Rho-associated protein kinase 2 (Homo sapiens) (O75116 whole entry, looked up): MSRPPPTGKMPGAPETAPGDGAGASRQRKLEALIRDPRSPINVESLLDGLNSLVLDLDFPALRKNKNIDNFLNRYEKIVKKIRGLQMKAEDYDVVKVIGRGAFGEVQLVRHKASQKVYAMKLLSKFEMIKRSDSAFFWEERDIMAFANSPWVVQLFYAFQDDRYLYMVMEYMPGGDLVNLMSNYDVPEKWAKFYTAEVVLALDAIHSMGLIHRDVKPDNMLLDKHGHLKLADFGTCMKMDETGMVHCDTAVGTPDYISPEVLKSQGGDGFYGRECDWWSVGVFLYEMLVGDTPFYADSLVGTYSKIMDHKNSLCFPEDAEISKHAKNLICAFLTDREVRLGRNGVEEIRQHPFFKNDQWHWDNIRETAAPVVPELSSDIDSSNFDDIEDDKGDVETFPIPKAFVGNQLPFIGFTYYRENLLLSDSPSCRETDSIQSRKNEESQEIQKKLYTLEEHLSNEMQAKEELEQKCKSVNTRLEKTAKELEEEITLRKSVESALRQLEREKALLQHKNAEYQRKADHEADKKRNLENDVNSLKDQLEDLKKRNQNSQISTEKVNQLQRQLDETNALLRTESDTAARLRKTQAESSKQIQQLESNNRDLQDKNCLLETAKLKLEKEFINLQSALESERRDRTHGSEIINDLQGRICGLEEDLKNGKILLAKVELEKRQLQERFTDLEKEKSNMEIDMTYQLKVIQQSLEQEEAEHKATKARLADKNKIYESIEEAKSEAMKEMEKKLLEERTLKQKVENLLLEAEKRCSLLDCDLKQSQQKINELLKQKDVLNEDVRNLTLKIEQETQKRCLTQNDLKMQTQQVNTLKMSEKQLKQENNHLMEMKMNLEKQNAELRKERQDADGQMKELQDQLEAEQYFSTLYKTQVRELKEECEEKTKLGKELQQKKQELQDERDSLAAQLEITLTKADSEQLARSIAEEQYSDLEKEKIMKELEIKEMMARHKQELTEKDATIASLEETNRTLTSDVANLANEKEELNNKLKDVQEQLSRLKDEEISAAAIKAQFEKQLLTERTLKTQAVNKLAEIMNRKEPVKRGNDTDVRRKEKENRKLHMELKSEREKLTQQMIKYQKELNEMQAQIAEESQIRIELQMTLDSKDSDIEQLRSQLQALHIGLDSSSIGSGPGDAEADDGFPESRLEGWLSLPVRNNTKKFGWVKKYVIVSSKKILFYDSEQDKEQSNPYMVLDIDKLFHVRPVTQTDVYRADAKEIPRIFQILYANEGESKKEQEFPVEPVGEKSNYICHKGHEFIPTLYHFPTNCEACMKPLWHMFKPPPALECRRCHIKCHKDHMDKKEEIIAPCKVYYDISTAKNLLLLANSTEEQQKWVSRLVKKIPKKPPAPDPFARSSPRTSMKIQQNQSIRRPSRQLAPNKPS
Chain of Rho-associated protein kinase 1 (Homo sapiens) (Q13464 2-1354 limits assumed): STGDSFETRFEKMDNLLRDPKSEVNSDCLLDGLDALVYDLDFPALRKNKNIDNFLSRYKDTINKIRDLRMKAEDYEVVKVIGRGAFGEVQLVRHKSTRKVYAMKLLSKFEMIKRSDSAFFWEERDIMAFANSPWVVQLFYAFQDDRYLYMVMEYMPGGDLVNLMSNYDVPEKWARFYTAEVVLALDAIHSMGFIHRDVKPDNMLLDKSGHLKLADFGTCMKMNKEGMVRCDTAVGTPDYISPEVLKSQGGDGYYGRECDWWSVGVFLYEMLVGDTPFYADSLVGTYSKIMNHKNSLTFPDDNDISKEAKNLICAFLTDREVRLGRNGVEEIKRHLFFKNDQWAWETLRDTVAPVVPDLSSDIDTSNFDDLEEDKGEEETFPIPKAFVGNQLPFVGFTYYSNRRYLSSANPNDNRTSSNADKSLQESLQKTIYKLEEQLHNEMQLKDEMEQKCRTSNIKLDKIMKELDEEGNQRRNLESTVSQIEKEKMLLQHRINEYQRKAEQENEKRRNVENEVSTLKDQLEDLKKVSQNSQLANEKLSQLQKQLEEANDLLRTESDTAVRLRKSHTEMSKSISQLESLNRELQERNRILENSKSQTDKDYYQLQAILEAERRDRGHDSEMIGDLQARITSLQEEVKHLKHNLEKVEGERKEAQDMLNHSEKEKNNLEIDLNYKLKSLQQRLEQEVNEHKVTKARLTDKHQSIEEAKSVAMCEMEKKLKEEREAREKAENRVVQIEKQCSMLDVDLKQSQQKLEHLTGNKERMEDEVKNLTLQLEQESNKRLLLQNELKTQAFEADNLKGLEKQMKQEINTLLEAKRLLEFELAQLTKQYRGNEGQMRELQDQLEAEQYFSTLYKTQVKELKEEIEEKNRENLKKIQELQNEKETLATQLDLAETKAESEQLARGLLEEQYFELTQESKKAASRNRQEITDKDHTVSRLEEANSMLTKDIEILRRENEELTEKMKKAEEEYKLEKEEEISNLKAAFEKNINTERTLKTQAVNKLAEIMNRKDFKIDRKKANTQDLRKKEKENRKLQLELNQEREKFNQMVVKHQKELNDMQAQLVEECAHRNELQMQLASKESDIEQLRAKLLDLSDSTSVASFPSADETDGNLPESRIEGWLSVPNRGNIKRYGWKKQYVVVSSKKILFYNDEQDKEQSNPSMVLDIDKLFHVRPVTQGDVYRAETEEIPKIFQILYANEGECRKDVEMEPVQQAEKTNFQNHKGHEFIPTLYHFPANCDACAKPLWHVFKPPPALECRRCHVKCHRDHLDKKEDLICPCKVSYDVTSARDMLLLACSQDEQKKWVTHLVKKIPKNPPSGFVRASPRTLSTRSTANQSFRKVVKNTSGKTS
Chain of 5'-AMP-activated protein kinase catalytic subunit alpha-1 (Homo sapiens) (Q13131 whole entry, looked up): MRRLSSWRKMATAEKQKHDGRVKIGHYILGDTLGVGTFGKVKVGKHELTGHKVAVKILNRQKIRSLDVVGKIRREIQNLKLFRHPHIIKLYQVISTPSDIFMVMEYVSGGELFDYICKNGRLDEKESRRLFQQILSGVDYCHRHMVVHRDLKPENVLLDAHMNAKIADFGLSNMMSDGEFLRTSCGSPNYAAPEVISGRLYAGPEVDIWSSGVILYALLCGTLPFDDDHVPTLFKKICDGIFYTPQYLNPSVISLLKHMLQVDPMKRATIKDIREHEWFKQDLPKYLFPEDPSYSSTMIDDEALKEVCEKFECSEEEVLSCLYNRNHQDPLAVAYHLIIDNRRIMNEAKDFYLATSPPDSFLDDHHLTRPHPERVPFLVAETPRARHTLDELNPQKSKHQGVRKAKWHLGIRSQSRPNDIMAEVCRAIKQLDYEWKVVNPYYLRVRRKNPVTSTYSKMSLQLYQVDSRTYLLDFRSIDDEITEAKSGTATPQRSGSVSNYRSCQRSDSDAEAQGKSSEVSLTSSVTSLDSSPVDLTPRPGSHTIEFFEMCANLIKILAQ
Chain of Ribosomal protein S6 kinase alpha-3 (Homo sapiens) (P51812 whole entry): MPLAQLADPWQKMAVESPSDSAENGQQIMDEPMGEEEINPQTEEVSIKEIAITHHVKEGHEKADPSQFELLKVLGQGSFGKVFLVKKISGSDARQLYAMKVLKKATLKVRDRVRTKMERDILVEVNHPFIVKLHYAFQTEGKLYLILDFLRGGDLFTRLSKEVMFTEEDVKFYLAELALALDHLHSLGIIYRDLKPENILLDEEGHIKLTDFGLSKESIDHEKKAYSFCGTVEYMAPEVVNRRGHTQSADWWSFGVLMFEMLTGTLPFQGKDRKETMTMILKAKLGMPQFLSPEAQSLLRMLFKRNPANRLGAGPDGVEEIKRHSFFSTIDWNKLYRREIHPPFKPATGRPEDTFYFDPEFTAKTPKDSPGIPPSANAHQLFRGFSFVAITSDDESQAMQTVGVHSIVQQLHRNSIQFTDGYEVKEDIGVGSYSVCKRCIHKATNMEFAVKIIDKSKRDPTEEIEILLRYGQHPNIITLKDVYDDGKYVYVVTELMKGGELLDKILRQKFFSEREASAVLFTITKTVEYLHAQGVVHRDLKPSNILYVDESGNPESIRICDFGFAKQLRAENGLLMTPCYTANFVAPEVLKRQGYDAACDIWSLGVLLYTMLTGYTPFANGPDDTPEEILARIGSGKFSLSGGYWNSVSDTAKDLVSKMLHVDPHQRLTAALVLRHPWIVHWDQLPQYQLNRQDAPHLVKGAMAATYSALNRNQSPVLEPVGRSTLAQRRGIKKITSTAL

Structure (SMILES) | inhibition [1] | inhibition [2] | inhibition [3] | inhibition [4] | inhibition [5] | inhibition [6] | inhibition [7] | inhibition [8] | inhibition [9] | inhibition [10] | inhibition [11] | inhibition [12] | inhibition [13] | inhibition [14] | inhibition [15] | inhibition [16] | inhibition [17] | inhibition [18] | inhibition [19] | inhibition [20]
Cn1c(-c2nonc2N)nc2cnccc21 | 52.4% | 20% | 67.5% | 9.65% | 44.8% | 3.58% | 23% | 8.32% | 41.4% | 2.49% | 5.91% | 3.35% | 6.24% | 5.57% | 10.7% | 2.77% | 13.6% | 3.36% | 3.2% | 0.94%
c1cnn2ncc(-c3ccnc(NCCCN4CCOCC4)n3)c2c1 | 4.7% | 4.49% | 4.16% | 1.74% | 4.45% | 0.98% | 2.86% | 1.93% | 3.97% | -0.14% | 0.49% | 1.8% | 3.79% | 0.34% | 5.05% | 5.66% | 8.34% | 2.28% | 2.5% | 3.24%
OCCCNc1nccc(-c2c(-c3ccc(F)cc3)nn3cc(C(F)(F)F)ccc23)n1 | 2.58% | 2.07% | 2.72% | 1.23% | 2.41% | 0.38% | 1.08% | 1.69% | 2.43% | 0.24% | 2.38% | 2.5% | 1.43% | 1.44% | 5.76% | 1.97% | 2.06% | 2.58% | 1.3% | -0.71%
CNC(=O)c1ncccc1Nc1nc(Nc2cc3c(cc2OC)CCCN3C(=O)CN(C)C)nc2[nH]ccc12 | 8.73% | 3.75% | 8.67% | 5.58% | 25.8% | 2.99% | 14.5% | 3.13% | 7.32% | 3.92% | 19.7% | 2.04% | 2.57% | 0.57% | 1.29% | 4.05% | 4.49% | 5.47% | 6.88% | 3.31%
Nc1ncnc2occ(-c3ccc(NC(=O)Nc4cc(C(F)(F)F)ccc4F)cc3)c12 | 10.2% and 6.77% | 7.01% and 2.27% | 40% and 27.8% | 9.06% and 4.67% | 46.6% and 34.2% | 3.22% and 1.04% | 22.5% and 15.8% | 9.18% and 5.3% | 51.1% and 37.7% | -2.74% and 0.37% | 9.97% and 5.9% | 1.7% and 0.49% | 3.4% and 1.19% | -0.51% and 1.78% | 2.34% and 2.65% | 1.18% and 0.24% | 1.67% and -1.01% | 2.02% and -1.41% | 1.94% and -0.8% | -0.22% and 3.36%
NS(=O)(=O)c1ccc(N/N=C2\C(=O)Nc3ccc(C(=O)NCc4ccncc4)cc32)cc1 | 5.11% | 4.18% | 15.1% | 1.77% | 7.98% | 2.2% | 6.7% | 1.92% | 7.63% | 3.7% | 11.3% | 3.41% | 12.9% | 0.65% | 8.08% | 4.07% | 8.33% | 41.7% | 75.5% | 5.3%
COc1cc(N2CCN(C(C)C)CC2)ccc1Nc1nc(Nc2cccc(F)c2C(=O)O)c2cc[nH]c2n1 | 2.22% | 2.05% | 5.77% | 4.06% | 16% | 2.18% | 11.6% | 0.99% | 5.21% | 2.17% | 13% | 0.41% | 5.92% | 0.2% | 3.35% | 3.6% | 4.41% | 3.98% | 5.67% | 0.48%
Nc1nccc(-c2c(-c3ccc(F)cc3)ncn2C2CCNCC2)n1 | 0.03% and 1.75% | -3.31% and 1.51% | -3.28% and 1.52% | -1.25% and 0.52% | 1.83% and 2.8% | -1.12% and 0.34% | 0.29% and 1.05% | -1.68% and 0.37% | 0.91% and 1.92% | -2.38% and 0.34% | 4.21% and 1.38% | 0.06% and 1.23% | 2.06% and 1.69% | -3% and 1.37% | 0.49% and 1.29% | -1.13% and 1.78% | -2.95% and -0.32% | -1.82% and 0.38% | 0.26% and 0.1% | -1.29% and 1.97%
COc1ccc2ncn(-c3cc(O[C@H](C)c4ccccc4C(F)(F)F)c(C(N)=O)s3)c2c1 | 0.18% | -0.01% | -0.4% | 0.85% | 3.85% | 1.38% | 6.99% | 0.69% | 2.5% | 1.31% | 9.8% | 0.33% | 0.95% | -1.23% | 0.53% | -0.12% | 0.72% | -0.57% | 3.14% | 0.8%
NC(=O)c1ccc2c(-c3ccnc(NCCCO)n3)c(-c3ccc(F)cc3)nn2c1 | 1.92% | 3.55% | 5.31% | 3.69% | 1.7% | 0.96% | 1.23% | 2.66% | 3.1% | 2.24% | 2.84% | 2.62% | 2.32% | 4.31% | 1.91% | 2.16% | 1.28% | 2.28% | 7.4% | 3.45%
Cc1cc(O)cc(C)c1/C=C/c1cncc(C(N)=O)c1 | 3.29% | 3.18% | 2.02% | 0.33% | -0.09% | 1.07% | -0.35% | 1.1% | 1.48% | 0.72% | 1.18% | 1.6% | 2.14% | 3.61% | 3.1% | 1.2% | 1.31% | 1.98% | 1.85% | 2.5%
COc1cccc(-n2ncc3c(N/N=C/c4ccc(C(=O)NCCN(C)C)cc4)ncnc32)c1 | 7.32% | 5.29% | 9.45% | 1.48% | 6.32% | 0.89% | 5.65% | 1.89% | 8.18% | 2.38% | 6.67% | 8.85% | 47.9% | 6.05% | 40.1% | 3.22% | 3.92% | 3.69% | 12.3% | 2.3%
COc1cc2c(cc1Nc1nc(Nc3cccc(F)c3C(N)=O)c3cc[nH]c3n1)N(C(=O)CN1CCN(C(C)C)CC1)CC2 | 0.34% | 0.62% | 2.82% | 4.37% | 20.1% | 2.2% | 10.3% | 1.68% | 2.89% | 3.57% | 11.7% | -0.48% | 1.29% | 1.96% | 0.58% | 0.73% | 0.46% | 1.45% | 3.93% | 5.43%
